Here are results for 40 molecules from PubChem BioAssay (Tox21).

Records with an inconclusive call do not appear. Active and inactive are the calls of the source. Calls follow the shape of the dose curve; as a rule, active = well fitted activation curve with a large enough effect in the signal ratio in the repeat runs (not every such curve was filed as active); inconclusive = weak or mixed curves, or effect the other way; inactive = no such curve, though single readings can be large or run the other way; the % refers to the signal ratio.
% is scaled to controls: 0 for no effect and ±100 for the full control effect; potency is read from the fitted curve at half-maximal effect.

The target in this test is Glucocorticoid receptor (Homo sapiens) (UniProt P04150). The test is described as follows: qHTS assay to identify small molecule agonists of the glucocorticoid receptor (GR) signaling pathway (AID 720691). The note with it: GR-bla HeLa, beta-lactamase reporter ratio, 18 h; activation: at 62.4 µM (top of the series). From the text: U.S. Tox21 Program National Center for Advancing Translational Sciences [NCATS] NIH Chemical Genomics Center [NCGC] U.S. Environmental Protection Agency [EPA] National Institutes of Environmental Health Sciences [NIEHS] National Toxicology Program [NTP] U.S. Food and Drug Administration [FDA] Tox21 Assay Overview: The Glucocorticoid receptor (GR) is one of the members of the nuclear receptor family of ligand-dependent transcription factors. GR plays a critical role in carbohydrate, protein and lipid metabolisms and programmed cell death. CellSensor GR-bla HeLa cell line (Invitrogen) contains a beta-lactamase reporter gene under the control of the glucocorticoid response element stably integrated into HeLa cells, a cervical cancer cell line that expresses glucocorticoid receptor. The activation of the reporter gene under culture conditions can be detected by fluorescence intensity. This cell line has been used to screen the Tox21 10K compound library and to identify the compounds that activate the GR signaling.
Chain of Glucocorticoid receptor (Homo sapiens) (P04150 whole entry, looked up): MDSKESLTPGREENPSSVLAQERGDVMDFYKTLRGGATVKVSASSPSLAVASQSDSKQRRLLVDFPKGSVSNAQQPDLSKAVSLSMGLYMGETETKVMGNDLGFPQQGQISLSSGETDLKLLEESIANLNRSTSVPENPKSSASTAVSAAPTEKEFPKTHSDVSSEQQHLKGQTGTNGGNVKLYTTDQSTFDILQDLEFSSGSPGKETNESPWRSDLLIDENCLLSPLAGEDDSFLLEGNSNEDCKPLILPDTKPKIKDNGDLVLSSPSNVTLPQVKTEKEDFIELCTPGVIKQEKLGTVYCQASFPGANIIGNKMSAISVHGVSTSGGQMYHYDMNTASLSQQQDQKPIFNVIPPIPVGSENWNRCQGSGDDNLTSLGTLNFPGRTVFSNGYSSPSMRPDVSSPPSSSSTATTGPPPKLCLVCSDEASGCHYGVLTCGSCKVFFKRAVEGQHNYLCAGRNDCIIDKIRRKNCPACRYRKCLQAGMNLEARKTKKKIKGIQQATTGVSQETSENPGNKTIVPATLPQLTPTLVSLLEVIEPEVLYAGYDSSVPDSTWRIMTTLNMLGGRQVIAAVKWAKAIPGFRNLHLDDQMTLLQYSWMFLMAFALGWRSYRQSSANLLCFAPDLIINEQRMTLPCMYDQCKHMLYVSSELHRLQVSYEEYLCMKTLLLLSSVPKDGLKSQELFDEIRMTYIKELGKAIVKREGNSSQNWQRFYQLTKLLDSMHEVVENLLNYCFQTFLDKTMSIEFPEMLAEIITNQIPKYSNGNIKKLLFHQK
Tox21 Assay Protocol Summary: The GR-bla HeLa cells were dispensed at 1500 cells/6 ul/well in 1536-well black wall/clear bottom plates using a Multidrop Combi (ThermoFisher Scientific, Waltham, MA) dispenser. After the assay plates were incubated at a 37 C/5% CO2 incubator for 4 hours, 23 nL of compounds dissolved in DMSO, positive controls or DMSO only was transferred to the assay plate by a pintool station (Kalypsys, San Diego, CA). The plates were incubated at 37 C for 18 hours. After 1 uL of LiveBLAzerTM B/G FRET substrate was added using a Flying Reagent Dispenser (Aurora Discovery, San Diego, CA), the plates were incubated at room temperature for 2 hours, and fluorescence intensity was measured by an Envision plate reader (PerkinElmer, Shelton, CT).
Background: In qHTS, concentration-response curves come from the screen itself.
`O=C(O)CCCCCCNC1c2ccccc2CCc2ccccc21`: the “activation” value was 4.41% (inactive).
On the same count and under the same terms, then `Clc1c(Cl)c(Cl)c(Cl)c(Cl)c1Cl`, with -0.383% [at 6.9 µM] (inactive); and `Nc1cc(Cl)ccc1Cl`, with 0.229% (inactive).
On the same count and under the same terms, then `O=[N+]([O-])c1ccc(CCl)cc1`, with 0.518% (inactive); and `Clc1ccc(C(Cl)(Cl)Cl)cc1Cl`, with -2.13% (inactive); and `CC(C)c1c(CN(C)C(C)Cc2ccccc2)n(C)n(-c2ccccc2)c1=O` (stereo not given), with -2.33% [at 29.2 µM] (inactive).
For `CCN(CC)CCc1c[nH]c2ccccc12`, the “activation” value was 2.69% [at 79.2 µM] (inactive).
Take `c1ccc2c(c1)cc1ccc3cccc4ccc2c1c34`: the Potency is 25 µM [fluorescent] (active).
Take `Cc1c([N+](=O)[O-])cc2c(c1[N+](=O)[O-])C(C)(C)CC2(C)C`: the “activation” value was -0.0682% (inactive).
Turning to `CCO/N=C(\CC)C1=C(O)CC(c2c(C)cc(C)cc2C)CC1=O` (stereo not given), the “activation” value was -8.97% (inactive).
The same measure, in the same setting: to `CSC(=O)c1c(C(F)F)nc(C(F)(F)F)c(C(=O)SC)c1CC(C)C` belongs 0.406% (inactive); to `ClCBr`, 1.71% [at 79.2 µM] (inactive).
The same measure, in the same setting: then `CCCCN(CCCC)C(=S)[S-].CCCCN(CCCC)C(=S)[S-].[Ni+2]`, with -2.69% (inactive).
Same read-out and setting: then `CCC1(CC)C(=O)N=C(O)NC1=O`, with -0.155% (inactive); and `Nc1ccc(N=Nc2ccccc2)cc1`, with -15.2% (inactive).
For the molecule `CC(Cc1ccc(O)cc1)NCC(O)c1cc(O)cc(O)c1` (stereo not given), the “activation” value was -0.0257% (inactive).
Same read-out and setting: then `Cc1cnc2c(C(=O)O)c(Cl)ccc2c1`, with -1.58% (inactive).
The same measure, in the same setting: then `Oc1ccc2[nH]cc(CCCCN3CC=C(c4ccccc4)CC3)c2c1`, with 1.79% (inactive); and `CCCCC(CC)COC(=O)c1ccccc1C(=O)OCC(CC)CCCC` (stereo not given), with 1.79% (inactive); and `COCCC#N`, with -1.06% (inactive).
Same read-out and setting: then `Cc1ccccc1OP(=O)(Oc1ccccc1C)Oc1ccccc1C`, with -8.97% [at 79.2 µM] (inactive); and `CN(C)CCc1c[nH]c2ccccc12`, with 3.22% [at 79.2 µM] (inactive); and `CO/N=C(/C1=NOCCO1)c1ccccc1Oc1ncnc(Oc2ccccc2Cl)c1F`, with 3.64% (inactive).
On to `CCCCON=O`, for which the “activation” value is 0.104% [at 79.2 µM] (inactive).
As for `c1ccc2nc(N3CCNCC3)ccc2c1`, the “activation” value is -8.88% (inactive).
Still for that read-out and setting: to `CCN(CC)C(=O)N[C@@H]1C=C2c3cccc4[nH]cc(c34)C[C@@H]2N(C)C1` belongs -4.86% (inactive); to `Cc1ccc2cc3c(ccc4ccccc43)c3c2c1CC3`, -3.2% (inactive); to `ClC1(Cl)C2(Cl)C3(Cl)C4(Cl)C(Cl)(Cl)C5(Cl)C3(Cl)C1(Cl)C5(Cl)C24Cl` (stereo not given), -0.209% (inactive).
Still for that read-out and setting: to `COP(=S)(NC(C)C)Oc1ccc(C)cc1[N+](=O)[O-]` (stereo not given) belongs -5.49% (inactive); to `CC1(C)[C@H](/C=C2\CCSC2=O)[C@@H]1C(=O)OCc1coc(Cc2ccccc2)c1`, 1.62% (inactive); to `NC(=O)C(Cl)Cl`, 0.627% (inactive).
`CCCCc1ccccc1`: the “activation” value is 1.25% (inactive).
Take `CSC(C)(C)/C=N/O`: the “activation” value is -2.99% (inactive).
For `COC(=O)/C=C(\C)OP(=O)(OC)OC`, the “activation” value is 4.12% (inactive).
Still for that read-out and setting: to `O=[N+]([O-])C(Br)Br` belongs -0.439% (inactive); to `CCN(CC)Cc1nccn1-c1ccc([N+](=O)[O-])cc1C(=O)c1ccccc1Cl`, -0.748% (inactive).
On the same count and under the same terms, to `CN1CCc2cc(Cl)c(O)cc2[C@H]2c3ccccc3CC[C@@H]21` belongs 0.765% (inactive).
Same read-out and setting: then `CN`, with -2.48% [at 79.2 µM] (inactive); and `CCOP(=O)(Sc1ccccc1)Sc1ccccc1`, with 4.03% (inactive); and `Clc1ccc(C(c2ccc(Cl)cc2)C(Cl)Cl)cc1`, with 4.52% (inactive).
